Laboratory results published in PubChem BioAssay (NCI).
About 83,000 compounds went through this panel and 20% of them were active in at least one assay; those are over-represented in the sample as a whole.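 The endpoint reported here, percent growth, reads 100 for growth as untreated, 0 for no net growth and -100 for all cells dead.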 The source made the active and inactive calls. The calls were made as follows: active = growth percent below 10; inactive = the rest.

Key:
Experiment in all cases: NCI-60 one-dose screen, 48 h (100 = growth as untreated, 0 = no growth, -100 = all killed)
Settings in all cases: 10 µM unless noted
NCI-H23 lung = tested on: NCI-H23 lung
NCI-H226 lung = tested on: NCI-H226 lung
NCI-H322M lung = tested on: NCI-H322M lung
HOP-62 NSCLC = tested on: HOP-62 NSCLC
NCI-H460 lung = tested on: NCI-H460 lung
HOP-92 NSCLC = tested on: HOP-92 NSCLC
NCI-H522 lung = tested on: NCI-H522 lung
A549/ATCC NSCLC = tested on: A549/ATCC NSCLC
786-0 renal = tested on: 786-0 renal
COLO 205 colon = tested on: COLO 205 colon
DU-145 prostate = tested on: DU-145 prostate
K-562 leukemia = tested on: K-562 leukemia
MALME-3M melanoma = tested on: MALME-3M melanoma
MDA-MB-231 breast = tested on: MDA-MB-231 breast
RXF 393 renal = tested on: RXF 393 renal
SF-268 CNS = tested on: SF-268 CNS
SF-295 CNS = tested on: SF-295 CNS
SF-539 CNS = tested on: SF-539 CNS
UACC-257 melanoma = tested on: UACC-257 melanoma
M14 melanoma = tested on: M14 melanoma

Measured: growth

COc1ccc(C/C(=C(\C)c2ccc(OCCN3CCCC3)cc2)c2ccc(OCCN3CCCC3)cc2)cc1
inactive: NCI-H23 lung 83.9% | NCI-H226 lung 84.4% | NCI-H322M lung 81.7% | HOP-62 NSCLC 80.3% | HOP-92 NSCLC 26.4% | NCI-H522 lung 56.8% | A549/ATCC NSCLC 69.3% | 786-0 renal 69.1% | DU-145 prostate 70% | MALME-3M melanoma 47.1% | MDA-MB-231 breast 17.8% | RXF 393 renal 55.7% | SF-268 CNS 69.9% | SF-295 CNS 34.2% | SF-539 CNS 29.9% | UACC-257 melanoma 63.9%
active: NCI-H460 lung 6.71% | COLO 205 colon -25.8% | K-562 leukemia -64.1% | M14 melanoma -64.8%

CCNC(=O)Oc1ccc(/C(=C(\C)c2ccccc2)c2ccc(OCCN3CCCCC3)cc2)cc1
inactive: NCI-H23 lung 73.6% | NCI-H226 lung 92.2% | NCI-H322M lung 82.7% | HOP-62 NSCLC 59.4% | NCI-H460 lung 49.3% | HOP-92 NSCLC 73.4% | NCI-H522 lung 93.4% | A549/ATCC NSCLC 56% | 786-0 renal 16.4% | DU-145 prostate 84.1% | MALME-3M melanoma 46.6% | MDA-MB-231 breast 70.7% | RXF 393 renal 59.3% | SF-268 CNS 68.1% | SF-295 CNS 29.7% | SF-539 CNS 24.3%
active: COLO 205 colon 6.41% | K-562 leukemia 6.5% | UACC-257 melanoma -26.4% | M14 melanoma -2.47%

Cn1ccnc1C(=O)/C=C/c1ccc(CC(=O)Nc2ccc(Cl)cc2)cc1
inactive: NCI-H23 lung 19.2% | NCI-H226 lung 76.7% | HOP-92 NSCLC 72% | 786-0 renal 11.3% | MALME-3M melanoma 87.6% | RXF 393 renal 17.9% | UACC-257 melanoma 85.9% | M14 melanoma 67.7%
active: NCI-H322M lung 6.08% | HOP-62 NSCLC -21.2% | NCI-H460 lung -27.6% | NCI-H522 lung 6.86% | A549/ATCC NSCLC 6% | COLO 205 colon 7.39% | DU-145 prostate 6.47% | K-562 leukemia 7.81% | MDA-MB-231 breast 7.75% | SF-268 CNS 7.98% | SF-295 CNS 1.24% | SF-539 CNS -35.2%

COc1cccc(/C=N/NC(=O)c2cnn3c2NC(c2ccccc2)C3)c1Oc1ccccc1 (stereo not given)
inactive: NCI-H23 lung 95.5% | NCI-H226 lung 97.7% | NCI-H322M lung 102% | HOP-62 NSCLC 74.3% | NCI-H460 lung 88% | HOP-92 NSCLC 105% | NCI-H522 lung 54.2% | A549/ATCC NSCLC 73% | 786-0 renal 79.8% | COLO 205 colon 79.6% | DU-145 prostate 89.8% | K-562 leukemia 36% | MALME-3M melanoma 75.3% | MDA-MB-231 breast 90.7% | RXF 393 renal 82.1% | SF-268 CNS 88.3% | SF-295 CNS 63.3% | SF-539 CNS 84% | UACC-257 melanoma 86.3% | M14 melanoma 50.2%

C=C1C(=O)O[C@H]2[C@H]1CC/C(CNC(=O)/C=C/c1cccc(OC)c1)=C\CC[C@@]1(C)O[C@@H]21
inactive: NCI-H23 lung 64.4% | NCI-H226 lung 73.6% | NCI-H322M lung 72.6% | HOP-62 NSCLC 68.7% | NCI-H460 lung 76% | A549/ATCC NSCLC 47.2% | DU-145 prostate 13.2% | SF-268 CNS 48.4% | SF-295 CNS 71.8%
active: HOP-92 NSCLC -31.7% | NCI-H522 lung -69.4% | 786-0 renal -59.2% | COLO 205 colon -56.5% | K-562 leukemia 3.75% | MALME-3M melanoma -45% | MDA-MB-231 breast 7.34% | RXF 393 renal -80.5% | SF-539 CNS -70.5% | UACC-257 melanoma -6.14% | M14 melanoma -36.8%

C=C1C(=O)O[C@H]2[C@H]1CC/C(CNC(=O)C(C)c1ccc(CC(C)C)cc1)=C\CC[C@@]1(C)O[C@@H]21 (stereo not given in full)
inactive: NCI-H23 lung 51.4% | NCI-H226 lung 75.1% | NCI-H322M lung 72.3% | HOP-62 NSCLC 60% | NCI-H460 lung 36.2% | A549/ATCC NSCLC 42.2% | DU-145 prostate 16.4% | SF-268 CNS 43.9% | SF-295 CNS 75.9%
active: HOP-92 NSCLC -19.1% | NCI-H522 lung 7.53% | 786-0 renal -86% | COLO 205 colon -34.8% | K-562 leukemia -13.8% | MALME-3M melanoma -60.7% | MDA-MB-231 breast -1.8% | RXF 393 renal -64.4% | SF-539 CNS -74.8% | UACC-257 melanoma -11.4% | M14 melanoma -74.3%

CCN(CC)c1ccc(/C=N/NC(=O)CSc2nc3ccccc3c(=O)n2Cc2ccc(S(N)(=O)=O)cc2)c(O)c1
inactive: NCI-H23 lung 39.6% | NCI-H226 lung 31.1% | NCI-H322M lung 27.1% | HOP-62 NSCLC 21.2% | HOP-92 NSCLC 58.4% | A549/ATCC NSCLC 29% | 786-0 renal 32.6% | DU-145 prostate 37.8% | MALME-3M melanoma 31.3% | MDA-MB-231 breast 25.3% | RXF 393 renal 42.6% | SF-268 CNS 18.6% | SF-295 CNS 20.3% | SF-539 CNS 27.9% | UACC-257 melanoma 13%
active: NCI-H460 lung 6.78% | NCI-H522 lung -26.1% | COLO 205 colon -2.18% | K-562 leukemia 6.12% | M14 melanoma 4.26%

COc1cc2nc(-c3ccc(Cl)cc3)cc(OCCCN3CCC(O)CC3)c2cc1OC
inactive: NCI-H23 lung 76.1% | NCI-H322M lung 58.3% | HOP-62 NSCLC 63.2% | NCI-H460 lung 23.8% | HOP-92 NSCLC 38.1% | NCI-H522 lung 33.4% | A549/ATCC NSCLC 34.9% | 786-0 renal 75.2% | COLO 205 colon 23.8% | DU-145 prostate 38.5% | K-562 leukemia 13.9% | MALME-3M melanoma 64% | MDA-MB-231 breast 26.1% | RXF 393 renal 46.3% | SF-268 CNS 54.8% | SF-539 CNS 54.3%
active: NCI-H226 lung 3.82% | SF-295 CNS -10.5% | UACC-257 melanoma 8.39% | M14 melanoma -48%

O=C(CCN1CCCC1)Nc1ccc2c(NCc3ccccc3)c3ccccc3nc2c1
active: NCI-H23 lung -29.8% | NCI-H226 lung -2.39% | NCI-H322M lung -0.926% | HOP-62 NSCLC -3.52% | NCI-H460 lung -34.4% | HOP-92 NSCLC -9.2% | NCI-H522 lung -28.2% | A549/ATCC NSCLC -19.7% | 786-0 renal 5.35% | COLO 205 colon -41.6% | DU-145 prostate -25% | K-562 leukemia -14.3% | MALME-3M melanoma -18.5% | MDA-MB-231 breast -14.9% | RXF 393 renal -16% | SF-268 CNS -2.23% | SF-539 CNS 5.91% | UACC-257 melanoma 1.08% | M14 melanoma 7.61%
inactive: SF-295 CNS 15.5%

C=C(C)[C@@H]1CC[C@]2(C(=O)N3CCN(C)CC3)CC[C@]3(C)[C@H](CC[C@@H]4[C@@]5(C)C/C(=C/c6cccnc6)C(=O)C(C)(C)[C@@H]5CC[C@]43C)[C@@H]12
inactive: NCI-H23 lung 78.5% | NCI-H226 lung 72.7% | NCI-H322M lung 107% | HOP-62 NSCLC 88.4% | NCI-H460 lung 44.3% | HOP-92 NSCLC 52.8% | NCI-H522 lung 59% | A549/ATCC NSCLC 49.4% | 786-0 renal 75.7% | COLO 205 colon 65% | DU-145 prostate 74% | K-562 leukemia 21.9% | MALME-3M melanoma 71.4% | MDA-MB-231 breast 74.9% | RXF 393 renal 52.2% | SF-268 CNS 72.7% | SF-295 CNS 87.3% | SF-539 CNS 74.5% | UACC-257 melanoma 66.6% | M14 melanoma 69.5%

Nc1n[nH]c2cccc(C#Cc3cccc(C(=O)Nc4cc(CN5CCOCC5)cc(C(F)(F)F)c4)c3)c12
inactive: NCI-H23 lung 38.4% | NCI-H226 lung 26.7% | NCI-H322M lung 62.1% | HOP-62 NSCLC 38.7% | NCI-H460 lung 26.6% | NCI-H522 lung 39.3% | A549/ATCC NSCLC 42.4% | 786-0 renal 63.8% | COLO 205 colon 14.6% | DU-145 prostate 58.9% | MDA-MB-231 breast 19.6% | RXF 393 renal 24% | SF-268 CNS 41.9% | SF-295 CNS 54.6% | UACC-257 melanoma 33%
active: HOP-92 NSCLC -7.48% | K-562 leukemia 4.98% | MALME-3M melanoma 0.564% | SF-539 CNS 8.6% | M14 melanoma 6.89%

CCCCCN1C=C/C(=C\C(=O)N(C)c2ccc(OC(F)(F)F)cc2)c2ccccc21
inactive: NCI-H23 lung 87.1% | NCI-H226 lung 95% | NCI-H322M lung 99.6% | HOP-62 NSCLC 90.8% | NCI-H460 lung 101% | HOP-92 NSCLC 98.1% | NCI-H522 lung 78.5% | A549/ATCC NSCLC 91.3% | 786-0 renal 99.4% | COLO 205 colon 104% | DU-145 prostate 110% | K-562 leukemia 90.3% | MALME-3M melanoma 95.3% | MDA-MB-231 breast 97.7% | RXF 393 renal 107% | SF-268 CNS 100% | SF-295 CNS 93% | SF-539 CNS 103% | UACC-257 melanoma 93.8% | M14 melanoma 102%

Cn1cc(CC2CC(=O)N(c3ccccc3)C2=O)sc1=NC(=O)c1ccccc1 (stereo not given)
inactive: NCI-H23 lung 95.8% | NCI-H226 lung 97.5% | NCI-H322M lung 92.5% | HOP-62 NSCLC 92.9% | NCI-H460 lung 106% | HOP-92 NSCLC 85.1% | NCI-H522 lung 92.8% | A549/ATCC NSCLC 101% | 786-0 renal 94.4% | COLO 205 colon 111% | DU-145 prostate 103% | K-562 leukemia 104% | MALME-3M melanoma 89.9% | MDA-MB-231 breast 111% | RXF 393 renal 92.2% | SF-268 CNS 96.2% | SF-295 CNS 102% | SF-539 CNS 99.8% | UACC-257 melanoma 98% | M14 melanoma 90.9%

CCCCCN1C=C/C(=C\C(=O)N(C)c2ccc(Oc3ccccc3)cc2)c2ccccc21
inactive: NCI-H23 lung 68.4% | NCI-H226 lung 79.1% | NCI-H322M lung 89.8% | HOP-62 NSCLC 87.4% | NCI-H460 lung 92% | HOP-92 NSCLC 47.7% | NCI-H522 lung 61.1% | A549/ATCC NSCLC 82.3% | 786-0 renal 89.7% | COLO 205 colon 81.6% | DU-145 prostate 103% | K-562 leukemia 48.8% | MALME-3M melanoma 83.7% | MDA-MB-231 breast 76.9% | RXF 393 renal 85.8% | SF-268 CNS 87.8% | SF-295 CNS 81.1% | SF-539 CNS 92.8% | UACC-257 melanoma 74.2% | M14 melanoma 94.1%
